Measured values published in PubChem BioAssay (Tox21).
“And” between values parts separate entries of the source, which are not always exact repeats. Identical values can stand only once. Results filed as inconclusive are left out. Where a call stands in place of a potency, no number is given. The source made the active and inactive calls. Calls follow the shape of the dose curve; as a rule, active = well fitted cell-killing curve with a large enough effect in the repeat runs; inconclusive = weak or mixed curves; inactive = no such curve, though single readings can be large or run the other way.
Potency is read from the fitted curve at half-maximal effect.

Assay: qHTS assay for identifying genotoxic compounds that show differential cytotoxicity against isogenic chicken DT40 cell lines with known DNA damage response pathways - Rad54/Ku70 mutant cell line (AID 743015); also: nearly all actives have a fitted effect of over 60% in size
Conditions: DT40 Rad54/Ku70 mutant viability, CellTiter-Glo, 40 h; series mostly up to 66.8 µM
From the text: National Center for Advancing Translational Sciences [NCATS]
NIH Chemical Genomics Center [NCGC]
U.S. Environmental Protection Agency [EPA]
National Institutes of Environmental Health Sciences [NIEHS]
National Toxicology Program [NTP]
U.S. Food and Drug Administration [FDA]
DNA repair pathways play a critical role in cellular homeostasis by repairing DNA damage induced by endogenous processes and xenobiotics. Isogenic chicken DT40 cell lines deficient in different DNA repair pathways can be used to identify genotoxic compounds and aid in characterizing the nature of the DNA damage induced. Two DNA repair-deficient cell lines with disrupted genes, Rad54/Ku70 or Rev3, were used to screen the Tox21 10K compound library. Possible genotoxicity was based on the presence of a significant increase in cytotoxicity in one or more of the DNA repair-deficient cell lines compared to that observed in the parental DNA repair-proficient cell line. CellTiter Glo viability assay (Promega, Madison, WI) was used to measure cell viability in these cells after compound treatment. This assay includes the data from the Rad54/Ku70 mutant cell line.
Tox21 Assay Protocol Summary:
300 DT40 mutant cells in 5 uL/well were dispensed into white, solid-bottom 1536-well plates using a Multidrop Combi (ThermoFisher Scientific, Waltham, MA) dispenser. After the assay plates were incubated at 37 C/5% CO2 for approximately 0.5 hour, 23 nL of compounds dissolved in DMSO, positive controls or DMSO only was transferred into the assay plate by a pintool work station (Kalypsys, San Diego, CA). The assay plates were incubated at 37 C/5% CO2 for 40 hours. After 5 uL per well of CellTiter-Glo reagent was added into each well of the assay plates, the plates were incubated for 30 min at room temperature and the luminescence intensity of the plates was measured using a ViewLux (PerkinElmer, Shelton, CT) plate reader.
For `CCC(C)c1cc(C(C)(C)C)c(O)c(C(C)(C)C)c1` (stereo not given), the Potency was “inactive”. For `O=CC1CC=CCC1` (stereo not given), the Potency was “inactive”. In the case of `COc1ccc(C(=O)Nc2nc3ccccc3c(NCc3ccccc3)c2C#N)cc1`, the Potency is reported as 15.4 µM (active). With `COc1cc(C(=O)OCCCN2CCCN(CCCOC(=O)c3cc(OC)c(OC)c(OC)c3)CC2)cc(OC)c1OC` the Potency was 8.41 µM (active). With `O=C(O)c1nc(Cl)c(Cl)c(Cl)c1Cl` the Potency was 61.1 µM (active). In the case of `CC1(c2ccccc2)OC(C(=O)O)=CC1=O` (stereo not given), the Potency is reported as “inactive”. With `CCCCCCCC#N` the Potency was “inactive”. With `CCCCC(CC)COC(=O)COc1ccc(Cl)cc1Cl` (stereo not given) the Potency was “inactive”. For `COc1ccc(S(=O)(=O)N2C(=O)[C@@](c3ccccc3OC)(N3C[C@H](O)C[C@H]3C(=O)N(C)C)c3cc(Cl)ccc32)c(OC)c1`, the Potency was 48.6 µM (active). With `CCCCCCCN` the Potency was “inactive”. In the case of `CC(C)O.CC(C)O.CCOC(=O)/C=C(\C)O.CCOC(=O)/C=C(\C)O.[Ti]`, the Potency is reported as “inactive”. In the case of `COc1ccc(C)cc1[N+](=O)[O-]`, the Potency is reported as “inactive”. In the case of `CCOc1ccc(N)c([N+](=O)[O-])c1`, the Potency is reported as “inactive”. For `CCCCCCCCCOS(=O)(=O)O`, the Potency was “inactive”. For `CO[C@@H]1[C@H](OC(=O)/C=C/C=C/C=C/C=C/C(=O)O)CC[C@]2(CO2)[C@H]1[C@@]1(C)O[C@@H]1CC=C(C)C`, the Potency was 2.7 nM (active) and 10.9 nM (active). For `O=C(OCCCCCCOC(=O)c1ccccc1)c1ccccc1`, the Potency was 54.5 µM (active). With `O=C(O)CC(=O)C(=O)O` the Potency was “inactive”. With `CCOCC(O)COc1ccc(NC(=O)CC[S+](C)C)cc1` (stereo not given) the Potency was “inactive”. With `CCCCCCc1ccc(-c2ccc(C#N)cc2)cc1` the Potency was “inactive”. In the case of `Clc1ccc2c(c1)CCc1cccnc1C2=C1CCNCC1`, the Potency is reported as 8.41 µM (active). In the case of `c1ccc(-c2ccccn2)nc1`, the Potency is reported as 24.3 µM (active). In the case of `CCO[Si](CCCCl)(OCC)OCC`, the Potency is reported as “inactive”. With `C=C(C)C(=O)OCCOCC` the Potency was “inactive”. In the case of `O=[N+]([O-])c1ccc2[nH]ncc2c1`, the Potency is reported as “inactive”. In the case of `CN(C)c1ccc(C(c2ccccc2)c2ccc(N(C)C)cc2)cc1`, the Potency is reported as 8.63 µM (active). For `CC(C)(C)OCC1CO1` (stereo not given), the Potency was “inactive”. In the case of `CC(CSC(=O)c1ccccc1)C(=O)N1C[C@@H](Sc2ccccc2)C[C@H]1C(=O)O` (stereo not given in full), the Potency is reported as “inactive”. In the case of `CN(C)CCCN1c2ccccc2Sc2ccccc21`, the Potency is reported as 10.1 µM (active). With `CC(C)CC(=O)C1C(=O)c2ccccc2C1=O` the Potency was “inactive”. For `CC(C)(C)Cl`, the Potency was “inactive”. In the case of `Nc1cccc([N+](=O)[O-])c1`, the Potency is reported as “inactive”. For `C=C(C)C(=O)OCC`, the Potency was “inactive”. For `COC(C)OC`, the Potency was “inactive”. For `CCOC(=O)C1=C[C@]2(CC)CCCN3CCc4c(n1c1ccccc41)[C@@H]32`, the Potency was 16.8 µM (active) and 10.6 µM (active). With `COc1cc2nc(N(C)CCCNC(=O)C3CCCO3)nc(N)c2cc1OC` (stereo not given) the Potency was “inactive”. For `Nc1ncn([C@H]2C[C@H](O)[C@@H](CO)O2)c(=O)n1`, the Potency was 0.0298 µM (active). In the case of `CNCCCCOc1ccccc1Cc1ccccc1`, the Potency is reported as 5.31 µM (active). With `O=C1OC(=O)C2C3C=CC(C3)C12` (stereo not given) the Potency was “inactive”. With `CCOc1ccc(N=Nc2ccc(/C=C/c3ccc(N=Nc4ccc(OCC)cc4)cc3S(=O)(=O)O)c(S(=O)(=O)O)c2)cc1` the Potency was “inactive”. For `CNC(=O)CN(CCN(CCN(CC(=O)[O-])CC(=O)NC)CC(=O)[O-])CC(=O)[O-].O.[Gd+3]`, the Potency was “inactive”.
